Compound activity as filed in PubChem BioAssay.
ELG1 genotox – induces genotoxicity in HEK293T cells with luciferase-tagged ELG1; AID 504466; Potency, µM (doses to about 46 µM), for inactives: top-dose activity change, positive = activation, usual class: activators; 1.3% of 330,000 active; HEK293T ELG1-luciferase reporter, luminescence, 16 h; also: % of control where 0% means no effect; nearly all actives have a fitted effect of over 60% in size
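Luminescence read-out: rising ELG1-luciferase signal, reflecting elevated ELG1 protein under genetic stress, flags genotoxic compounds. Cells were treated for 16 hr at 37 °C before ONE-Glo detection.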
NPC1 promoter act – NPC1 promoter activation. Huh7 NPC1 promoter luciferase reporter, 24 h. Potency, µM (doses to about 9.22 µM), inactives show at the highest dose activation, most hits filed as activators. 2.4% of 320,000 active. AID 485313; also: % of control where 0% means no effect; nearly all actives have a fitted effect of over 60% in size
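Quantitative HTS used a cell-based reporter: Huh7 cells stably bearing the NPC1 promoter upstream of luciferase were treated with compounds for 24 h, and promoter activation was read as luminescence.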
ELG1 repair inh – ELG1-dependent DNA repair inhibition | HEK293T ELG1-luciferase reporter, luminescence, 16 h; DNA damage induced by 5-fluorouridine | Potency, µM (titrated, usually from 46.1 µM), for the others: top-dose activity change, negative = inhibition, usual class: inhibitors | 2.3% of 330,000 active; also: % is scaled to controls: 0 for no effect and ±100 for the full control effect; nearly all actives have a fitted effect of over 55% in size
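Quantitative HTS, concentration-response format. 2,000 cells/well co-treated with 5-fluorouridine and compound, 16 hr in 5% CO2 at 37 °C; ONE-Glo luminescence read after 30 min.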
SMN2 splice up – increases expression of the SMN2 splice variant; HEK293 SMN2-luciferase splicing reporter, luminescence, 30-36 h; Potency, µM (doses to about 46.1 µM), for inactives: at the highest dose activity change, positive = activation, actives largely listed as activators; 2.8% of 210,000 active; AID 1458; also: % of control where 0% means no effect; nearly all actives have a fitted effect of over 55% in size
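HEK293 cells carry an SMN2 […]–luciferase reporter in which exon 7 inclusion puts luciferase in frame. Cells were plated 10-12 h before compound addition, then incubated 30-36 h at 37C. ONE-Glo luminescence was read; sodium butyrate at 4.5 mM final served as control.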
FLuc modulator – inhibits or activates purified firefly luciferase, miR-21 counter-screen | P08659 | purified FLuc, Km substrates, luminescence inhibition | Potency, µM (highest dose often 57.5 µM), for the others: at the top dose activity change, negative = inhibition, usual class: inhibitors | 6.9% of 360,000 active | AID 588342;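 also: plate controls were vehicle for no effect and reference inhibitor for full effect; nearly all actives have a fitted effect of over 55% in size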
Target sequence (P08659 whole entry, looked up): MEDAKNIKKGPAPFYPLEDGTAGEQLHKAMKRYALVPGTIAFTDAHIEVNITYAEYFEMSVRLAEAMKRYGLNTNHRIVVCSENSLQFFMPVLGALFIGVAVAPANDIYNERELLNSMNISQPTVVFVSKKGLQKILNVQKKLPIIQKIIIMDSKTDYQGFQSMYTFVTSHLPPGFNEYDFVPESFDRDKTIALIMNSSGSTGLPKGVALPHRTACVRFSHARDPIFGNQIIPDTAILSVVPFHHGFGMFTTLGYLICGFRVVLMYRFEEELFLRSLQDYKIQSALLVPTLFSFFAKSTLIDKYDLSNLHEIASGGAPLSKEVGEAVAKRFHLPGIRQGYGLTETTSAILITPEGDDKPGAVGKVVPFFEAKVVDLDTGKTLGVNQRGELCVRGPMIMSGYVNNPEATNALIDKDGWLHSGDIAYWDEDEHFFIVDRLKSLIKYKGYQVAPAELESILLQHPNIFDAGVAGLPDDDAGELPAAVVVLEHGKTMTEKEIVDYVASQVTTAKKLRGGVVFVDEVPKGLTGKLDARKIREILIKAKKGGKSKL
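Purified P. pyralis luciferase (10nM final) with 10uM D-luciferin and 10uM ATP (Km levels) in 50mM Tris acetate pH 7.5, 10mM Mg acetate, 0.01% Tween-20, 0.05% BSA; qHTS 6-point titration, ~60 µM downward; luminescence read.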
Rab9 promoter act – activators of Rab9 promoter. 2.8% of 320,000 active. AID 485297. Potency, µM (highest dose often 9.22 µM), inactives show at the top dose activation, negative = inhibition, most hits filed as activators. Huh7 Rab9 promoter-luciferase reporter, luminescence, 24 h; also: % of control where 0% means no effect; nearly all actives have a fitted effect of over 60% in size
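Huh7 cells stably carrying a Rab9 promoter-luciferase reporter, 1500 cells per well in OP-MEM I with 10% FBS, treated with compound 24 hours at 37C. Luciferase activity read by luminescence after 10 minutes with Amplite reagent.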
Starred values were filed as active, the others as inactive; ? = inconclusive; . = no result shown; [ ] = remark or other dose. Sampled rows, rich in hits. Any-hit rate of the full collection: about 9.3%. Calls follow the shape of the dose curve; as a rule, active = well fitted curve in the direction sought with a large enough effect; inconclusive = small, poorly fitted or top-dose-only effect, or another doubt; inactive = no such curve, though single readings can be large; an effect the other way counts as inactive or inconclusive. Potency is read from the fitted curve at half-maximal effect.

SMILES | ELG1 genotox | NPC1 promoter act | ELG1 repair inh | SMN2 splice up | FLuc modulator | Rab9 promoter act
Cc1oc(-c2ccc(Cl)cc2)nc1CS(=O)CC(=O)NCc1ccccc1 (stereo unspecified) | -2% | -2% | -3% | . | 0% | -8%
CCOc1ccccc1NC(=S)Nc1ncccc1C | -1% | -1% | ? | . | ? | 0%
CN(C)C(=O)c1cc(C(=O)c2ccc(F)cc2C(F)(F)F)c[nH]1 | -12% | -11% | 8.2µM* | . | 0% | 0%[1.84 µM]
CC(C)c1nn2c(=O)cc(COC(=O)C3CCCCC3)nc2s1 | . | . | . | . | 24µM* | .
CC(=O)Nc1ccc(OCC(O)Cn2c3ccccc3c3ccccc32)c(C)c1 (stereo unspecified) | -14% | -4% | ? | -9% | -17% | -4%
CC(C)Oc1ccc(C(=O)Nc2cccc3cccnc23)cc1 | 10% | 11% | ? | . | 11µM* | 20%
Cc1ccc(C)c(C(=O)CSc2nc3ccccc3c(=O)[nH]2)c1 | 3% | -9% | 10% | -8% | -3% | -9%
CN1CCN(c2ccc(-c3ccc4ccccc4n3)cc2)CC1 | -16% | -34% | ? | -65% | 0.12µM* | -39%
COc1ccccc1C(CNC(=O)c1ccc(NS(=O)(=O)c2ccc3c(c2)OCCO3)cc1)N(C)C (stereo unspecified) | 0% | -1% | 0% | . | 7% | -4%
O=C(Nc1ccccc1F)c1ccc(-c2ccccc2)s1 | . | . | . | ? | 1.5µM* | .
Cc1ccc(C(=O)N2CCCCC2)cc1S(=O)(=O)N1CCCCCC1 | -1% | 0% | 3% | . | 2% | -1%
CC(C)c1ccc(NC(=O)C2CCCCC2C(=O)O)cc1 (stereo unspecified) | 8% | 11% | 23% | 21% | ? | 5%
O=C1C(NS(=O)(=O)c2cccs2)=C(N2CCN(Cc3ccccc3)CC2)C(=O)c2ccccc21 | -9% | 3% | 23µM* | . | -17% | 13%
NC(=O)COc1ccc(-n2cnnn2)cc1 | 0% | -2% | -11% | . | -1% | -3%
O=C1CSC(=Nc2ccccc2Cl)N1 | 11% | -1% | 17% | -11% | -16% | 1%
CCC(C)c1ccc(NC(=O)Nc2cnccn2)cc1 (stereo unspecified) | ? | -6% | ? | . | 6.7µM* | ?
CCCC1CCC(c2ccc(/C(N)=N/O)cc2)CC1 (stereo unspecified) | 2% | 1% | -4% | -13% | ? | 1%
Cc1ccc(SCc2ccc(C(=O)Nc3nccs3)o2)cc1 | 8% | ? | ? | . | 15µM* | ?
CCOC(=O)c1cnc2c(OC)cccc2c1N1CCN(c2ccccc2OC)CC1 | -7% | -1% | 10µM* | . | -6% | -4%
Fc1ccc(-c2csc(N3CCC(c4ccccc4)C3)n2)cc1 (stereo unspecified) | 17% | 3.2µM* | ? | ? | 2.4µM* | 3.5µM*
CCc1ccc(/C=C/C(=O)C2C(=O)c3ccccc3C2=O)cc1 | 1% | ? | ? | ? | 0.43µM* | ?
COc1cccc(/C=N/n2c(=S)n(C)c3ccccc32)c1OC | 3% | -3% | 9% | -25% | 11µM* | -5%
CC(C)(C)C(=O)Nc1nnc(SCC(=O)NCc2ccco2)s1 | 1% | -3% | 0% | 9% | 6% | -5%
O=C(COc1ccccc1Cl)Nc1ccc(Cl)cn1 | 3.2µM* | 2.2µM* | ? | 11µM* | 0.95µM* | 1.4µM*
O=C(COC(=O)c1cccs1)c1ccc2c(c1)OCCO2 | 10µM* | 1.6µM* | ? | -10% | 0.076µM* | 0.32µM*
SMILES | ELG1 genotox | NPC1 promoter act | ELG1 repair inh | SMN2 splice up | FLuc modulator | Rab9 promoter act
O=C(O)c1cc(N/N=C/c2cccs2)ccc1Cl | ? | ? | ? | 11µM* | 9.5µM* | ?
Brc1ccc(C2=Nc3cccc4cccc(c34)N2)o1 | 3% | 20% | ? | 1% | 12µM* | 21%
COc1ccc2c(c1)Cc1sc(NC(=O)c3cccnc3)nc1-2 | -5% | 0% | -6% | -29% | ? | 15%
O=C(NCc1ccccc1)c1cccc(COc2cccc(Cl)c2)c1 | 1% | ? | ? | 19% | -12% | ?
Cc1cc(/C=N/NC(=O)C(=O)NCc2ccccn2)c(C)n1-c1ccccc1 | ? | 0% | ? | 21% | 2.7µM* | -3%
CNc1oc(/C=C/c2ccccc2)nc1C#N | ? | ? | ? | 11µM* | 2.7µM* | 3.2µM*
COCCn1c(C)cc(C(=O)CSc2nc3ccccc3c(=O)[nH]2)c1C | ? | 1.8µM* | ? | ? | 5.4µM* | 1.6µM*
COc1ccc(/C=C2\SC(=O)N(CC(=O)NCCC(C)C)C2=O)cc1OC | -1% | -4% | 4% | . | 3% | -1%
O=C(Nc1cccc(F)c1)C1CCN(S(=O)(=O)c2ccc3[nH]c4c(c3c2)CCCCC4)CC1 | . | . | . | . | -6% | .
O=C(N[C@@H](CCC/[N+]([O-])=C/c1ccccc1)C(=O)O)OCc1ccccc1 | 4% | . | 22% | . | . | .
CCc1nn(CCCC(=O)N(C)Cc2ccccc2)c(=O)c2cc3occc3n12 | 1% | -5% | 7% | . | -2% | -2%
O=C(Nc1cccc(F)c1)c1ccc(CSc2ccccc2)o1 | 19% | 23% | ? | ? | 19µM* | 21%
O=C(Nc1ccc(Br)cc1)Nc1ccccc1F | ? | 1.6µM* | ? | . | 4.8µM* | 2.8µM*
COc1cccc2oc3cc(C#Cc4ccccn4)ccc3c(=O)c12 | 19% | 2.5µM* | ? | . | 4.8µM* | 3.2µM*
Cc1cc(/C=N/NC(=O)c2ccc(O)cc2)c(C)n1C1CC1 | 1% | -1% | 0% | -1% | ? | -5%
O=C(NC12CC3CC(CC(C3)C1)C2)c1cccc(OC(F)F)c1 | 0% | 25% | ? | . | 15µM* | 2%[1.84 µM]
CCc1c(C)nc2[nH]nc(-c3ccccc3C)n2c1=O | 2% | 1% | 28% | 20% | ? | 0%
Cc1ccc2c(c1)c(C)cc[n+]2Cc1ccccc1 | -9% | -20% | -14% | . | 5% | -27%
CCCn1nc(C(=O)Nc2cc(S(=O)(=O)Nc3ccc(OC)cc3)ccc2O)c2ccccc2c1=O | -2% | . | 16µM* | . | . | .
Cc1nc2ccccc2c(=O)n1/N=C/c1ccccn1 | 6% | 3% | ? | 10% | 1% | 24%
CC(=O)c1ccc(NC(=O)c2onc(C)c2Cl)cc1 | ? | 1.4µM* | ? | . | ? | 0.63µM*
